Compound activity deposited in PubChem by NMMLSC.
This is a sample that favours compounds with a hit; in the whole collection about 1.2% have one here.
GSH fluor: GSH bead compound fluorescence profile; GSH beads flow cytometry, compound fluorescence 488/530 nm; stronger effect = higher value; fluorescence (KMESF) at 10 µM; hit rate 0.25% among 190,000; AID 1776; in the data active = fluorescence above about 89;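 also: glutathione beads carrying GST-tagged Bcl family fusion proteins plus one bare bead set; values are compound well signal with DMSO vehicle wells as background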
RGS7-Gao reg: modulates binding of RGS7 to human Galphao. P09471. Multiplexed bead flow cytometry; actives lie on both sides. binding response (% of control), % at 10 µM. hit rate 0.35% among 220,000. AID 1439; in the data active = binding response below about 49% or above about 150%; inconclusive = no clear call, values can overlap the other calls; inactive = in between;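 also: fluorescent Galphao held in activated GDP-AlF4 state binding bead-coupled RGS7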
Target sequence (P09471 whole entry, looked up): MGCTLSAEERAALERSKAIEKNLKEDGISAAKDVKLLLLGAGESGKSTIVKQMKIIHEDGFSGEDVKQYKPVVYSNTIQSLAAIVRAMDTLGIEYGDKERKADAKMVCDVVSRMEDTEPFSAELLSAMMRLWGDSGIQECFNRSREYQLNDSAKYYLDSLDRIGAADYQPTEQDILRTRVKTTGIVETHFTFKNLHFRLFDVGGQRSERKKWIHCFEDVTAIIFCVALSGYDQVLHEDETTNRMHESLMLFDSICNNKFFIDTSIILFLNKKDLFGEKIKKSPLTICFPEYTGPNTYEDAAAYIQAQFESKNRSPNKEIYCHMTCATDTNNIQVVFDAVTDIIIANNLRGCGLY
Avidin fluor: compound fluoresces at 488/530 nm on avidin beads. AID 1775. hit rate 0.38% among 220,000. compound fluorescence 488/530 nm, flow cytometry; stronger effect = higher value. fluorescence (KMESF) at 10 µM; in the data active = fluorescence above about 47
RGS8-Gao: regulators of human RGS8-Galphao interaction; P09471; multiplexed bead flow cytometry, RGS8-Galphao binding; actives lie on both sides; response (percent of control binding), % at 10 µM; hit rate 0.34% among 220,000; AID 1423; in the data active = response below about 60% or above about 140%; inactive = in between;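 also: Galphao activated as the GDP aluminium fluoride complex binding bead-coupled RGS8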
RGS4-Gao reg: modulates binding of RGS4 to human Galphao; Multiplexed bead flow cytometry; actives lie on both sides; AID 1415; hit rate 0.33% among 220,000; binding response (% of control), % at 10 µM; in the data active = binding response below about 49% or above about 150%; inactive = in between;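 also: fluorescent Galphao activated with aluminum fluoride binding bead-coupled RGS4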
RGS16-Gao: modulates binding between human RGS16 and Galphao; O15492+P09471; bead-based flow cytometry RGS16-Galphao binding, fluorescence; actives lie on both sides; binding response (% of control), % at 10 µM; hit rate 0.38% among 220,000; AID 1441;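 also: Galphao activated by GDP with aluminum fluoride before binding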
RGS-Gao: regulators of human RGS4-Galphao interaction; shares compounds with RGS16-Gao; multiplexed bead flow cytometry, RGS–Galpha-o binding; RGS4–Galpha-o binding response, % at 10 µM; hit rate 99% among 1,600;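 also: fluorescently labeled Galpha-o bound to GDP with aluminium fluoride binding biotinylated RGS beads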
Target sequence (P09471 whole entry, looked up): as above
Target sequence (P49798 whole entry, looked up): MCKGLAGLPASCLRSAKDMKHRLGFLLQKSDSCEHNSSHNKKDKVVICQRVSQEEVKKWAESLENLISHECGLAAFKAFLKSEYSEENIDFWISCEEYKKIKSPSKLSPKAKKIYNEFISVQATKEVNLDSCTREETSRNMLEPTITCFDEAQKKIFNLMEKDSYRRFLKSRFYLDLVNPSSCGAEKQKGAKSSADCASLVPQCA
Biotin-avidin: biotin-avidin bead binding disruption counter-screen | streptavidin beads, fluorescein-biotin binding, flow cytometry | 1,700 tested, under 10 active | shares compounds with RGS16-Gao | inhibition, % at 10 µM;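 active = inhibition above 50%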;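 also: median green fluorescence of gated singlet beads compared with DMSO control wells; 0% = DMSO wells and 100% = complete loss of bead fluorescence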
RGS8-Gao single: confirmation of regulators of human RGS8-Galphao interaction; shares compounds with RGS16-Gao; bead-based flow cytometry RGS8-Galphao binding, fluorescence; actives lie on both sides; binding response (% of control), % at 10 µM; hit rate 3% among 1,700; AID 1836; in the data active = binding response below about 72% or above about 130%; inactive = in between;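 also: Galphao activated as GDP AlF4 complex before binding bead RGS8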
RGS7-Gao single: RGS7-Galphao interaction regulation, single point confirmation | shares compounds with RGS16-Gao | response (percent of control binding), % at 10 µM | hit rate 7.8% among 1,700 | bead-based flow cytometry RGS7-Galphao binding; actives lie on both sides; in the data active = response below about 75% or above about 130%; inactive = in between;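 also: fluorescent Galphao activated with GDP and aluminum fluoride binding bead-coupled RGS7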
RGS16-Gao single: RGS16-Galphao interaction regulation, single point confirmation. bead-based flow cytometry, RGS16-Galphao binding; actives lie on both sides. shares compounds with RGS16-Gao. response (% of control binding), % at 10 µM. hit rate 4% among 1,700; in the data active = response below about 74% or above about 130%; inactive = in between;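 also: Galphao activated as the GDP aluminium fluoride complex binding bead-coupled RGS16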
RGS4-Gao single: confirmation of regulators of human RGS4-Galphao interaction | shares compounds with RGS16-Gao | RGS4-Galphao binding, multiplexed bead flow cytometry; actives lie on both sides | binding response (% of control), % at 10 µM | hit rate 4% among 1,700 | AID 1840; in the data active = binding response below about 74% or above about 130%; inactive = in between
RGS19-Gao conf: confirmation of regulators of human RGS19-Galphao interaction; shares compounds with RGS16-Gao; bead-based flow cytometry RGS19-Galphao binding; actives lie on both sides; response (percent of control binding), % at 10 µM; hit rate 5% among 1,700; AID 1841; in the data active = response below about 50% or above about 160%; inactive = in between;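 also: 100% = no compound control and 0% = blank background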
Active calls of the source: *; ? = inconclusive; . = no result given; [ ] = remark or other dose. Unless noted, no rule for the calls is given here.

SMILES	GSH fluor	RGS7-Gao reg	Avidin fluor	RGS8-Gao	RGS4-Gao reg	RGS16-Gao	Biotin-avidin	RGS8-Gao single	RGS7-Gao single	RGS16-Gao single	RGS4-Gao single	RGS19-Gao conf	others
CN1CCN(/C(=N\O)c2nonc2N)CC1	24	97	5	103	99	108	.	.	.	.	.	.
N#Cc1nc(-c2ccccc2F)oc1NCCN1CCOCC1	23	134	2	176*[activator]	149	275	-1	98	99	96	97	92	RGS-Gao=149*
Cc1ccc2c(c1)NC(=O)C(CC(=O)NCc1ccc(F)cc1)O2 (stereo unspecified)	21	104	8	102	101	102	.	.	.	.	.	.
Cc1ccc(S(=O)(=O)Nc2ccccc2C=Nc2cccc(C)c2C)cc1	11	93	6	100	93	106	.	.	.	.	.	.
CC(C)(C)c1ccc(N=C2SCC(=O)N2Cc2cccs2)cc1	.	?	4	103	100	103	.	.	.	.	.	.
CN(C)CC(C)(C)CNC(=O)C1CCN(Cc2ccccc2O)CC1	35	103	5	97	99	107	.	.	.	.	.	.
Cc1nc2c3ccccc3nc(NNC(=O)CCC(=O)NC(C)C)n2n1	13	83	5	71	89	4.1*	1	101	97	99	98	97	RGS-Gao=89*
Cc1ccc(C(=O)NNC(=O)c2ccc(C)cc2)cc1	11	109	25	106	104	111	.	.	.	.	.	.
CCOC(=O)c1cc(-c2ccc(F)cc2)n(CC(=O)NC(C)CC)c1C (stereo unspecified)	16	113	33	94	99	79	.	.	.	.	.	.
O=C(Nc1ccc(Cl)c(Cl)c1)Nc1ccccc1O	.	?	0	39*	13*	16*	-1	94	70*	87	85	66
CCc1nc2c(oc3ccccc32)c(=O)[nH]1	12	100	36	102	99	100	.	.	.	.	.	.
COc1ccccc1OCCOCCOc1ccc(C)cc1[N+](=O)[O-]	8	122	18	130	116	295*[activator]	-1	99	100	99	98	113	RGS-Gao=116*
O=C(NCCN=C1NS(=O)(=O)c2ccccc21)c1ccncc1	10	163*[activator]	72*	114	148	125	-1	101	98	101	101	100	RGS-Gao=148*
C/C(Cc1ccccc1)=N\NC(=O)CNC(=O)c1ccccc1O	.	?	7	102	104	103	.	.	.	.	.	.
COc1ccccc1C(=O)N(NC(=O)Oc1ccccc1)C(C)(C)C	4	101	13	100	96	111	.	.	.	.	.	.
O=C(Nc1cccc2ccccc12)N1CCOCC1	28	106	19	103	106	110	.	.	.	.	.	.
CC(C)CCN1CCC(N)=NC1=O	35	217*[activator]	26	110	234*[activator]	191*[activator]	-2	115	104	116	107	86
CN(C)C(=O)C[n+]1cccc(/C=N/O)c1	9	110	13	142*[activator]	114	251*[activator]	0	100	97	101	100	108	RGS-Gao=114*
Cc1nnc(N(Cc2ccco2)C(=O)c2cccc(C#N)c2)s1	32	100	21	103	101	104	.	.	.	.	.	.
CN1C(=O)/C(=N\OC(=O)c2ccccc2Cl)c2ccccc21	11	107	7	101	104	100	.	.	.	.	.	.
Cc1ccc(NC(=O)CSc2nnc(CN3CCOCC3)n2C)cc1C	21	95	6	102	93	101	.	.	.	.	.	.
Cc1ccc(NC(=O)NCc2ccc3c(c2)OCO3)cc1	29	97	12	98	98	97	.	.	.	.	.	.
Cc1ccc(C2(C)NC(=O)N(CC(=O)NCCC3=CCCCC3)C2=O)cc1 (stereo unspecified)	24	100	9	102	100	101	.	.	.	.	.	.
O=C(NCc1cccnc1)c1ccc(COc2cccc3ccccc23)o1	18	47*	3	56*	49*	41	2	102	95	101	100	91
Cc1[nH]c2ccccc2c1/C=N/Nc1ccc([N+](=O)[O-])cc1S(=O)(=O)Nc1ccc(Cl)cc1	16	128	24	103	131	126	.	.	.	.	.	.
SMILES	GSH fluor	RGS7-Gao reg	Avidin fluor	RGS8-Gao	RGS4-Gao reg	RGS16-Gao	Biotin-avidin	RGS8-Gao single	RGS7-Gao single	RGS16-Gao single	RGS4-Gao single	RGS19-Gao conf	others
CCOCCCNC(=O)c1cc(=O)n(Cc2cccc(C)c2)c2ccccc12	9	100	27	105	101	112	.	.	.	.	.	.
O=C(CSc1nnc(-c2ccccc2)o1)Nc1ccccc1F	22	173*[activator]	91*	101	111	107	3	99	95	95	95	74	RGS-Gao=111*
CC(C)(C)c1ccc(C(=O)NNc2cc(N3CCCCC3)nc(N3CCCCC3)n2)cc1	119*	643*[activator]	175*	173*[activator]	842*[activator]	560*[activator]	1	105	113	104	108	100
CCCSc1nc(C)c(CC(=O)OCC)c(=O)[nH]1	48	104	8	102	98	99	.	.	.	.	.	.
COc1ccc(C(C)=O)cc1COC(=O)c1cnc(Cl)c(Cl)c1	28	100	11	98	98	101	.	.	.	.	.	.
CC(=O)c1c(C(C)=O)c(C)n(C(c2ccccc2)c2ccccc2)c1C	22	98	5	96	96	93	.	.	.	.	.	.
CC1CC(C)CN(CCOc2ccc(Br)cc2)C1 (stereo unspecified)	11	104	5	101	104	94	.	.	.	.	.	.
CC(C)(C)n1ncc2c(=O)n(CC(=O)NCc3ccccc3)cnc21	13	102	24	107	101	111	.	.	.	.	.	.
